# Screening results deposited in PubChem BioAssay by National Center for Advancing Translational Sciences (NCATS).
# The full list was thinned out, with hits kept by preference.
# nsP2pro inh = blocks chikungunya virus nsP2 protease peptide cleavage | Q8JUX6 | Potency, µM (series often up to 24.9 µM), without a hit: at the highest dose activity change, negative = inhibition, hits mostly inhibitors | FRET peptide cleavage, nsP2pro, fluorescence 1 h | hit rate 1.1% among 31,000; note: nearly all actives have a fitted effect of over 60% in size
#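 Enzyme 150 nM, substrate 2.5 uM (both final); Tris-HCl 10 mM pH 8.0 + 0.01% Tween 20; cpd up to 25 uM, 7 pts; 15 min preinc., 1 h RT; fluorescence ex 525/em 598.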
# CHIKV nsP2 cell = cell-based CHIKV nsP2 protease inhibition, secondary. Potency, µM (highest dose often 51.1 µM), inactives show at the highest dose activity change, negative = inhibition, actives largely listed as inhibitors. cell-based CHIKV nsP2 protease reporter assay. hit rate 10% among 450. shares compounds with nsP2pro inh; note: nearly all actives have a fitted effect of over 70% in size
# CHIKV NSP2 FL = full-length CHIKV NSP2 protease inhibition, selectivity; shares compounds with nsP2pro inh; Full-length CHIKV NSP2 protease enzymatic counterscreen; Potency, µM (titrated, usually from 50.7 µM), without a hit: at the highest dose activity change, negative = inhibition, hits mostly inhibitors; hit rate 39% among 410; AID 1964101; note: nearly all actives have a fitted effect of over 65% in size
# Furin counterscr = selectivity counter-screen for CHIKV nsP2 protease inhibitors: human furin; shares compounds with nsP2pro inh; Recombinant human furin enzymatic counterscreen, fluorogenic substrate; Potency, µM (doses to about 50.6 µM), for the others: at the highest dose activity change, negative = inhibition, hits mostly inhibitors; hit rate 6% among 410
# NS23 peptide cs = nsP2pro inhibition on native NS2/3 peptide substrate; shares compounds with nsP2pro inh; Purified CHIKV nsP2 protease, endogenous NS2/3 peptide cleavage; Potency, µM (highest dose often 51 µM), without a hit: top-dose activity change, negative = inhibition, actives largely listed as inhibitors; hit rate 34% among 410; note: nearly all actives have a fitted effect of over 55% in size
# Papain cs = selectivity counter-screen for CHIKV nsP2 protease inhibitors: papain. Potency, µM (doses to about 51 µM), for inactives: at the top dose activity change, negative = inhibition, usual class: inhibitors. shares compounds with nsP2pro inh. purified papain protease activity, enzymatic inhibition. hit rate 5% among 410
# Target sequence (P00784 whole entry, looked up): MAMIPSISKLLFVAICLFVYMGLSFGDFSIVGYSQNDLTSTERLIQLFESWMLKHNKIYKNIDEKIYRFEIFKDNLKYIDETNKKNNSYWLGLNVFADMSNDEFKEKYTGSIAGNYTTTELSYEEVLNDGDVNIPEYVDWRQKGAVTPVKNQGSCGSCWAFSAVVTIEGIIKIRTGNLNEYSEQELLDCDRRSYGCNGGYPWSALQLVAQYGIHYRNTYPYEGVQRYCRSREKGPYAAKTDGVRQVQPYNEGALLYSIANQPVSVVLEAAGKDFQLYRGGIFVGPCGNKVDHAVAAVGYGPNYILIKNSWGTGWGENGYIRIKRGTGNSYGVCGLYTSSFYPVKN
# nsP2pro conf qHTS = CHIKV nsP2 protease inhibition, confirmatory qHTS. shares compounds with nsP2pro inh. CHIKV nsP2 protease enzymatic activity, qHTS. Potency, µM (highest dose often 25.5 µM), without a hit: at the top dose activity change, negative = inhibition, actives largely listed as inhibitors. hit rate 43% among 410; note: nearly all actives have a fitted effect of over 75% in size
# HCV NS3 4A cs = selectivity counter-screen for CHIKV nsP2 protease inhibitors: HCV NS3/4A; HCV NS3/4A protease biochemical counterscreen; AID 1964106; Potency, µM (titrated, usually from 50.9 µM), hits mostly inhibitors; hit rate 20% among 410; shares compounds with nsP2pro inh; note: nearly all actives have a fitted effect of over 55% in size
# An asterisk follows results filed as active; i = inactive; u = inconclusive; [ ] = another dose, or the depositor's remark. Calls come from the whole dose curve. % is set by controls: 0 for no effect and ±100 for the full control effect; potency is the fitted concentration of half-maximal effect.
SMILES,nsP2pro inh,others
CCCC(=O)N1Cc2ccccc2CC2(CCCN(Cc3ccccn3)C2)C1 (stereo not given),i,
CN1CCc2cc3c(cc2C1C1OC(=O)c2c1ccc1c2OCO1)OCO3 (stereo not given),-11%,
Cc1nccn1C1(C(=O)O)CCN(Cc2ccc(-c3ccn[nH]3)o2)CC1,-15%,
O=C1c2c(O)cccc2Cc2cccc(O)c21,26%,
COc1ccccc1N1CCN(C(c2ccccc2)c2nnc(-c3ccccc3Cl)o2)CC1 (stereo not given),-10%,
COc1cc(Nc2nc(-c3ccncc3)nc3ccccc23)ccc1N1CCN(C)CC1,-3%,
CC(=O)OCC1=C(C(=O)O)N2C(=O)[C@@H](NC(=O)Cc3cccs3)[C@H]2SC1,0%,
Cc1cccc(C(=O)N2C[C@H]3OC(=O)N(CCCN4CCOCC4)[C@H]3C2)c1,2%,
CN(C)C(=S)SC(=S)N(C)C,8.8µM*,CHIKV nsP2 cell=-1%;CHIKV NSP2 FL=29µM*;Furin counterscr=4%;NS23 peptide cs=-26%;Papain cs=-17%;nsP2pro conf qHTS=7.1µM*;HCV NS3 4A cs=u
CCCCNC(=O)CN1CCN(c2ccc(NC(=O)c3ccc(OC)cc3)cc2C(=O)O)CC1,4.5µM*,CHIKV nsP2 cell=u;CHIKV NSP2 FL=4.1µM*;Furin counterscr=u;NS23 peptide cs=7.3µM*;Papain cs=-1%;nsP2pro conf qHTS=6.3µM*;HCV NS3 4A cs=1.8µM*
COC1CN(c2cccc(F)c2)C12CCN(S(=O)(=O)c1cccs1)CC2 (stereo not given),-10%,
CC(C)[S+](=O)([O-])N1CC2ON=C(C(=O)O)C2C1 (stereo not given),-5%[39.2 µM],
Cc1ccc(-c2cc(C(=O)Nc3ccccc3Cl)c3ccccc3n2)cc1C,4%,
O=C(O)c1cc(-c2ccc(/C=C3\SC(=S)N(Cc4ccccc4)C3=O)o2)ccc1Cl,u,CHIKV nsP2 cell=17%;CHIKV NSP2 FL=-13%;Furin counterscr=-12%;NS23 peptide cs=233%;Papain cs=u;nsP2pro conf qHTS=14%;HCV NS3 4A cs=i
C/C(=N\NC(=O)C(NC(=O)c1ccccc1)c1n[nH]c(=O)c2ccccc12)c1cccc(Br)c1 (stereo not given),9.9µM*,CHIKV nsP2 cell=41%;CHIKV NSP2 FL=-2%;Furin counterscr=-8%;NS23 peptide cs=-18%;Papain cs=-15%;nsP2pro conf qHTS=-8%;HCV NS3 4A cs=i
Brc1cnc2nc(SCc3ccncc3)[nH]c2c1,3%,
CC1CC2(O)OC(=O)C3=C2C(CCC3)[C@@]12C[C@@H](c1ccoc1)OC2=O (stereo not given in full),u,CHIKV nsP2 cell=-6%[33.5 µM];CHIKV NSP2 FL=u;Furin counterscr=-9%[33.5 µM];NS23 peptide cs=u;Papain cs=-10%[33.5 µM];nsP2pro conf qHTS=-38%[16.7 µM];HCV NS3 4A cs=1.8µM*
O=C(NC1CCCCC1)O[C@@H]1CO[C@H]2[C@@H]1OC[C@@H]2n1nnnc1-c1ccccc1,-4%[39.2 µM],
C=CCNC(=O)N1CC[C@H]2CC(=O)N(C3CC3)CC[C@H]2C1,2%[39.2 µM],
CCOC(=O)c1ccccc1C(=O)OCC,4%,
C/C=C(\C)C(=O)OC1C2(O)CC3=C4CC(=O)OC(c5ccoc5)C4(C)CCC3C(C)(C2=O)C(C(OC(C)=O)C(=O)OC)C1(C)C (stereo not given),-16%[10 µM],
Oc1cc(O)c2c(c1)O[C@H](c1ccc(O)c(O)c1)[C@H](O)C2,0%,
O=C1c2ccccc2-c2c(NCCc3ccccc3)c(=O)[nH]c3cccc1c23,436%,
O=C(O)c1ccnc2cc(C(OCCN3CCC(F)(F)CC3)c3ccccc3Cl)[nH]c12 (stereo not given),7%,
C=C/C=C/[C@@H]1OC[C@H](/C=C/C=C/C)[C@H]1O,-15%[39.2 µM],
SMILES,nsP2pro inh,others
COc1ccc(CNc2nc(-c3ccco3)nn2S(=O)(=O)c2ccc3ccccc3c2)cc1OC,u,CHIKV nsP2 cell=15%
CN(CC(=O)NCc1ccc(F)cc1)S(=O)(=O)c1ccc2[nH]c3c(c2c1)CCCC3,-29%,
Cc1occc1-c1ccc2ncnc(NCc3ncc[nH]3)c2c1,i,
COc1ccccc1CC(=O)N1CCCc2ncc(C(=O)Nc3cccc(Cl)c3)cc21,i,
CC(=O)Nc1sc2c(c1-c1nc3ccccc3o1)CCN(C(C)C)C2,i,
C=C(C(=O)OC)[C@]12O[C@@](C)(CC[C@@]3(O)/C(=C\C)C(=O)O[C@]3(C)C[C@@H]1OC(=O)C(CO)CN1CCCC1C(=O)O)CC2=O (stereo not given in full),u,CHIKV nsP2 cell=-3%[17.6 µM];CHIKV NSP2 FL=2.4µM*;Furin counterscr=-7%[17.3 µM];NS23 peptide cs=u;Papain cs=-22%[17.2 µM];nsP2pro conf qHTS=2.1µM*;HCV NS3 4A cs=u
O=C1c2ccccc2C(=O)N1c1cccnc1,i,
O=c1cc(-c2ccc(O)c(O)c2)oc2c([C@@H]3O[C@H](CO)[C@@H](O)[C@H](O)[C@H]3O)c(O)cc(O)c12,-3%,
COc1cc2nc(N3CCN(C(=O)c4ccco4)C4CCCCC43)nc(N)c2cc1OC (stereo not given),-16%,
COc1ccc(C(=O)N2CCCC3(CN[S+](=O)([O-])c4ccccc4N3)C2)cc1 (stereo not given),-3%,
Cc1cccc(NC(=O)CSc2cc(C)c3ccccc3n2)c1,-16%,
COc1ccc(-c2cc([C@H]3CN4CC[C@H]3C[C@@H]4COC(=O)Nc3ccccc3)n(C)n2)cc1,i,
CCOc1ccccc1NC(=O)Cn1c(=O)n(Cc2ccco2)c(=O)c2cccnc21,-8%,
COc1ccc(NC(=O)Nc2ccc(-c3nc4ccccc4[nH]3)cc2)cc1OC,1%,
CN(C)c1cccc(-c2ncc(F)c(N3CCC(C(N)=O)CC3)n2)c1,u,CHIKV nsP2 cell=50%;CHIKV NSP2 FL=3%;Furin counterscr=-2%;NS23 peptide cs=4%;Papain cs=-8%;nsP2pro conf qHTS=14%;HCV NS3 4A cs=i
Oc1ccc(NCc2ccccc2OCc2ccccc2Cl)cc1,0.85µM*,CHIKV nsP2 cell=12µM*;CHIKV NSP2 FL=10µM*;Furin counterscr=-9%;NS23 peptide cs=16µM*;Papain cs=-11%;nsP2pro conf qHTS=8µM*;HCV NS3 4A cs=18µM*
COCCOC(=O)N1CCN(S(=O)(=O)c2cc(F)c(Oc3ccc(Cl)cc3)c(F)c2)C(C(=O)NO)C1 (stereo not given),-10%,
Fc1ccc(-c2nc(CCCCSc3nnc(-c4cccc5ccccc45)o3)no2)cc1,i,
